Screening data: PubChem BioAssay, National Center for Advancing Translational Sciences (NCATS)
Eya2 inh = qHTS Assay for Inhibitors of the Phosphatase Activity of Eya2. actives 0.006% (n = 330,000). Protein phosphatase EYA2 (Homo sapiens), O00167. recombinant Eya2, OMFP fluorescence dephosphorylation (OMFP is methylfluorescein phosphate). Potency, µM (top dose mostly 76.9 µM), without a hit: top-dose activity, negative = inhibition, actives largely listed as inhibitors; note: potency is the fitted concentration of half-maximal effect
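Eya2 protein (added as 0.2 uM solution) was preincubated with compound for 10 min at ambient temperature in 50 mM HEPES pH 7.5, 50 mM NaCl, 5 uM MgCl2, 0.05% BSA, 1 mM DTT. OMFP (added at 50 uM) then reacted 10 min; fluorescence read at 485/525 nm.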
B2AR arrestin = qHTS assay of beta-arrestin-biased ligands of beta2-adrenergic receptor. beta-arrestin recruitment to beta2AR, cell-based reporter. Potency, µM (doses to about 46.1 µM), for the others: at the highest dose activation, actives largely listed as activators. actives 0.02% (n = 330,000);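 note: potency is the fitted concentration of half-maximal effect; 0% = DMSO controls and full agonism = EC100 isoproterenol or metaproterenol; nearly all actives have a fitted effect of over 65% in size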
Target sequence (P07550 whole entry, looked up): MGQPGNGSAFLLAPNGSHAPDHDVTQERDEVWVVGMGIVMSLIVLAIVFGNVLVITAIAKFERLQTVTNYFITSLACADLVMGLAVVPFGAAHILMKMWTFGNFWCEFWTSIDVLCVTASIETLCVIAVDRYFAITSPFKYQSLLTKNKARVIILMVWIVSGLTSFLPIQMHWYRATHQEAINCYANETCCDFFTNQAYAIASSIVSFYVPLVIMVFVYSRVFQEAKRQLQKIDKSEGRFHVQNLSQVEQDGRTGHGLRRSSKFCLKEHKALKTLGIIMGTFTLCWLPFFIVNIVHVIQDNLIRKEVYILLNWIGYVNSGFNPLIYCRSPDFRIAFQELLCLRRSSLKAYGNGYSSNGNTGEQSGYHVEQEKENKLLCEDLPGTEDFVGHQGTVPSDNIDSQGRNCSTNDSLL
L3MBTL1 inh = qHTS Assay for the Inhibitors of L3MBTL1 | Potency, µM (highest dose often 57.1 µM), for inactives: top-dose activity, negative = inhibition, actives largely listed as inhibitors | AlphaScreen L3MBTL1–H3K9me1 peptide binding | Lethal(3)malignant brain tumor-like protein 1 (Homo sapiens), Q9Y468 | actives 0.66% (n = 230,000); note: potency is the fitted concentration of half-maximal effect; nearly all actives have a fitted effect of over 60% in size
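Read-out is AlphaScreen signal from streptavidin donor and nickel chelate acceptor beads (10 ug/mL final each) bridging L3MBTL1 (50 nM) and biotinylated K9-monomethylated H3(1-15) peptide (75 nM), after 30 min compound exposure at room temperature.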
CtBP-E1A inh = qHTS Assay for Inhibitors of the CtBP/E1A Interaction. AlphaScreen GST-E1A/His-CtBP binding, 1536-well; active compounds read low. activity change, % (no concentration beside the values). actives 0.49% (n = 340,000); in the data active = activity change below about -65%; inconclusive = mostly about -30% to -63%
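Protein mix (5X: 125 nM each GST-E1A, His-CtBP) was incubated with pinned compound 2 h at 37 deg C in dark, in 50 mM Tris pH 8.0 buffer with 300 mM NaCl. Glutathione donor and nickel acceptor beads followed; AlphaScreen signal read after 1 h.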
Six1-Eya2 blk = qHTS Assay for Inhibitors of the Six1/Eya2 Interaction; Homeobox protein SIX1 (Homo sapiens) + Protein phosphatase EYA2 (Homo sapiens), …; actives 0.56% (n = 360,000); activity change, % (no concentration beside the values); AlphaScreen GST-Six1/His-Eya2 binding, biochemical; active compounds read low; in the data active = activity change below about -65%; inconclusive = mostly about -30% to -63%
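AlphaScreen with GST-Six1 and His-Eya2 (5X mix: 250 nM and 500 nM), glutathione donor and nickel acceptor beads; buffer 50 mM Tris pH 8.0, 300 mM NaCl, 1 mM TCEP; 1 h at 37 C in the dark.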
Numbers without * were called inactive; ? = inconclusive; · = no result shown; ! = not confirmed by another sample; [ ] = dose if it differs, or a comment. This is a sample that favours compounds with a hit; in the whole collection about 0.9% have one here. Unless noted, calls come from the whole dose curve; as a rule, active = well fitted curve in the direction sought with a large enough effect; inconclusive = small, poorly fitted or top-dose-only effect, or another doubt; inactive = no such curve, though single readings can be large; an effect the other way counts as inactive or inconclusive. Unless noted, % is set by controls: 0 for no effect and ±100 for the full control effect.

SMILES	Eya2 inh	B2AR arrestin	L3MBTL1 inh	CtBP-E1A inh	Six1-Eya2 blk
CN1CC[C@@]23CCCC[C@@H]2[C@@H]1Cc1ccc(O)cc13	-4%	0%	3%	2	-8
CP(=O)(O)C1=CCNCC1	4%	·	·	·	·
O=C(O)c1cccc2c1NC(c1cccc([N+](=O)[O-])c1)C1CC(Sc3ccccc3[N+](=O)[O-])C(Cl)C21 (stereo not given)	0%	0%	20µM*	-7	-15
CCN(CC)C(=O)c1ccc2c(c1)C1C=CCC1C(C(=O)O)N2 (stereo not given)	-8%	0%	·	·	-75*
CN1C(=O)NC(=O)/C(=C/c2ccc([N+](=O)[O-])o2)C1=O	-3%	1%	25µM*	9	?
COc1ccc(CN2C(=O)NC(=O)/C(=C/c3ccoc3)C2=O)cc1	?	-1%	?	·	-16
CCCCCC(=O)N[C@@H](c1ccccc1)[C@@H](O)C(=O)O[C@H]1C[C@@]2(O)[C@@H](OC(=O)c3ccccc3)C3[C@](C)(C(=O)[C@H](O)C(=C1C)C2(C)C)[C@@H](OC1OCC(O)C(O)C1O)C[C@H]1OC[C@@]31OC(C)=O (stereo not given in full)	12%	0%	41%	-22	-90*
CC(N)c1cccc(Cl)c1Cl (stereo not given)	-2%	·	·	·	·
CN1CC[C@]2(c3cccc(O)c3)Cc3nc4ccccc4cc3C[C@H]2C1	-1%	11µM*	·	·	·
CN1C(=O)NC(=O)/C(=C/c2ccc([N+](=O)[O-])s2)C1=O	8%	0%	·	?	?
N[C@@H](Cn1ccc(=O)[nH]c1=O)C(=O)O	2%	·	·	·	·
CN1C(=O)NC(=O)/C(=C\c2ccc([N+](=O)[O-])o2)C1=O	15%	-1%	10µM*	-1	?
CCOc1ccc(N2C(=O)/C(=C/c3ccco3)C(=O)NC2=S)cc1	17%	0%	-8%[2.29 µM]	·	-81*
Cn1c(=O)c2c(nc(N/N=C/c3c(O)n(-c4ccccc4)c(=S)[nH]c3=O)n2C)n(C)c1=O	7%	-1%	9%	-84*	-84*
O=C(N/N=C/c1c(O)n(Cc2ccc(F)cc2)c(=S)[nH]c1=O)c1ccncc1	-3%	-1%	-28%	-67*	?
Cc1ccc2c(c1Cl)NC(C(=O)O)C1CC(Sc3ccccc3[N+](=O)[O-])C(Cl)C21 (stereo not given)	-1%	0%	·	-8	-7
O=C1NC(=O)N(c2ccccc2)C(=O)/C1=C\c1ccc([N+](=O)[O-])o1	20%	-1%	3.2µM*	·	·
CCCCC(=O)N/N=C/c1c(O)n(Cc2ccco2)c(=O)[nH]c1=O	-9%	-2%	?	?	-75*
CC(=O)O[C@@]12CO[C@@H]1C[C@H](OC1OCC(O)C(O)C1O)[C@@]1(C)C(=O)[C@H](O)C3=C(C)[C@@H](OC(=O)[C@H](O)[C@@H](NC(=O)c4ccccc4)c4ccccc4)C[C@@](O)([C@@H](OC(=O)c4ccccc4)C12)C3(C)C (stereo not given in full)	3%	-2%	0%	0	-10
CCCCC(=O)N/N=C/c1c(O)n(C2CC2)c(=S)[nH]c1=O	1%	-1%	5%	4	0
O=C1NC(=S)N(c2ccccc2F)C(=O)/C1=C\c1cccs1	0%	0%	2%	-1	-2
COc1cc(C(=O)OCc2cc(=O)c(O)co2)ccc1OC(F)F	?	1%	·	3	-7
NC(=O)CN1CC(O)CC1=O (stereo not given)	1%	·	·	·	·
COC[C@H]1OC(=O)c2coc3c2[C@@]1(C)C1=C(C3=O)C2CCC(=O)[C@@]2(C)C[C@H]1OC(C)=O (stereo not given in full)	-2%	·	·	·	·
CCOc1ccc(N2C(=O)/C(=C\c3cccs3)C(=O)NC2=S)cc1	13%	0%	25µM*	0	1
SMILES	Eya2 inh	B2AR arrestin	L3MBTL1 inh	CtBP-E1A inh	Six1-Eya2 blk
Cc1cc2c(C(C)C)c(O)c(O)c(C=O)c2c(O)c1-c1c(C)cc2c(C(C)C)c(O)c(O)c(C=O)c2c1O	32µM*!	0%	?	·	·
CN(C[C@H](Cc1ccccc1)N(C[C@H](c1ccccc1)N(CCc1ccccc1)N=O)N=O)N=O	?	0%	-26%	-7	-12
C=CCc1cc(C)ccc1OCCCC(C(=O)OCC)C(=O)OCC	-9%	0%	98%	3	50
CC(=O)Nc1ccc(N=Cc2c(O)n(Cc3ccco3)c(=O)[nH]c2=O)cc1	6%	-1%	-15%	-2	-18
N#CC(C#N)=Cc1ccc(O)c(O)c1	18%	0%	22µM*	5	-4
CCCCC(=O)N/N=C/c1c(O)n(CCCC)c(=S)[nH]c1=O	0%	3%	?	-66*	-74*
O=C(N/N=C/C1C(=O)NC(=S)N(c2ccccc2)C1=O)c1cc(Br)c(O)c(Br)c1 (stereo not given)	15%	0%	13µM*	-92*	-93*
CCCCN1C(=O)/C(=C/C=C/c2ccco2)C(=O)NC1=S	1%	0%	3.5µM*	-10	-10
CCN(CC)C(=O)c1ccc2c(c1)C1C(Cl)C(Sc3ccccc3[N+](=O)[O-])CC1C(C(=O)O)N2 (stereo not given)	9%	-1%	14µM*	?	?
CCCCC(=O)N/N=C/c1c(O)n(-c2cccc3ccccc23)c(=O)[nH]c1=O	-8%	0%	-20%	·	-71*
CCCCC(CC)COP(=O)(OCC(CC)CCCC)OCC(CC)CCCC (stereo not given)	18%	1%	?	1	-3
O=C(N/N=C/c1c(O)n(Cc2ccco2)c(=O)[nH]c1=O)c1ccccc1O	-2%	0%	·	-89*	-87*
O=C(O)c1ccc2c(c1)C1C(Cl)C(Sc3ccccc3[N+](=O)[O-])CC1C(c1cccc([N+](=O)[O-])c1)N2 (stereo not given)	-3%	0%	22µM*	·	-21
COc1ccc(NC(=O)Cn2c3ccccc3c3nc4n(c(=O)c32)CCS4)cc1	?	0%	7%	-4	4
O=C1NC(=O)N(Cc2ccc(F)cc2)C(=O)/C1=C\C=C\c1ccco1	27%	?	·	1	-23
O=c1[nH]c(=S)[nH]c(O)c1N=Nc1ccc(-c2ccccc2)cc1[N+](=O)[O-]	3%	0%	?	·	·
